A short description of the assay: Nuclear factor erythroid 2-related factor 2/antioxidant responsive element (Nrf2/ARE) small molecule agonists: luciferase reporter gene qHTS assay in human keratinocytes (AID 1919969; note: nearly all actives have a fitted effect of over 35% in size). (In general: In a reporter assay the amount or activity of a reporter protein is the signal.)

Values joined by “and” are separate entries in the source; they are usually repeats but may differ in a detail not shown here. Equal values may be shown once. Inconclusive results are not listed. Entries that show only a call come without a potency. Unmarked numbers belong to inactive results. Active and inactive are the calls of the source. Calls come from the whole dose curve.
Potency is the fitted concentration of half-maximal effect.

As for `CNCCCC12CCC(c3ccccc31)c1ccccc12`, the Potency entry is “inactive”.

On to `O=c1[nH]c(=O)c2cn[nH]c2[nH]1`, for which the Potency entry was “inactive”.

On to `CCOc1ccc2c(c1)C(C)=CC(C)(C)N2`, for which the Potency is 68.2 µM (active) and 68.6 µM (active).

For the compound `CCCOC(C)=O`, the Potency result is “inactive”.

On to `Nc1ccc(NCCO)c([N+](=O)[O-])c1`, for which the Potency entry is “inactive”.

Take `CC(C)CCOC(=O)c1ccccc1`: the Potency result was “inactive”.

On to `O=c1cccc[nH]1`, for which the Potency result was “inactive”.

Take `CC(C)(C)CC(C)(C)c1ccc(Nc2ccc(C(C)(C)CC(C)(C)C)cc2)cc1`: the activity, positive = activation was -1.24% [at 8.39 µM].

Take `C/C(Cl)=C/CCl`: the Potency entry is “inactive”.

For `Cc1cc(C)c(C(=O)O)c(C)c1`, the Potency result is “inactive”.

Consider `CCn1c2ccccc2c2ccccc21`, for which the Potency entry is “inactive”.

For `CCOC(=O)[C@H](CCc1ccccc1)N[C@@H](C)C(=O)N1C(=O)N(C)C[C@H]1C(=O)O`, the Potency result was “inactive”.

As to `COC(=O)Nc1ccc(Cl)c(Cl)c1`, the Potency result is “inactive”.

For the compound `C[Si](C)O[Si](C)C`, the Potency result was “inactive”.

As for `FC(F)(F)c1ccccc1`, the Potency entry is “inactive”.

As for `CCOC(=O)c1cc(=O)c2c(OCC(COc3cccc4oc(C(=O)OCC)cc(=O)c34)OC(=O)[C@@H](N)CCCCN)cccc2o1`, the Potency result was “inactive”.

Turning to `Cc1ccc(C(C)c2ccc(C)c(C)c2)cc1C`, the Potency result was “inactive”.

On to `C[N+]1([O-])CCOCC1`, for which the Potency entry was “inactive”.

On to `C=CC(C)(CCC=C(C)C)OC=O` (stereo not given), for which the Potency entry is “inactive”.

As for `CCCC(O)C(O)CO` (stereo not given), the Potency entry was “inactive”.

As for `CCCCCCCCSCC`, the Potency entry is “inactive”.

Turning to `NC/C=C/C(=O)O`, the Potency entry was “inactive”.

Take `O=C1OC(CN2CCOCC2)CN1/N=C/c1ccc([N+](=O)[O-])o1` (stereo not given): the Potency result was “inactive”.

For the compound `Nc1cc([N+](=O)[O-])ccc1Cl`, the Potency result is “inactive”.

In the case of `NCCC(O)(P(=O)(O)O)P(=O)(O)O`, the Potency result is “inactive”.

Regarding `CCCCCC/C=C/C(=O)OC`, the Potency result is “inactive”.

For `C[C@@H](O)[C@H]1C(=O)N2C(C(=O)O)=C([C@H]3CCCO3)S[C@H]12`, the Potency entry is “inactive”.

Turning to `COc1cc2c(Nc3ccc(Br)cc3F)ncnc2cc1OCC1CCN(C)CC1`, the Potency result is “inactive”.

As for `CC(=O)N1C[C@H](O)C[C@H]1C(=O)O`, the Potency result is “inactive”.

`C(/C=C/C=C/Nc1ccccc1)=Nc1ccccc1`: the Potency result was “inactive”.

For `OCC1CCC(CO)CC1` (stereo not given), the Potency result is “inactive”.

Turning to `CSc1ccc(C(=O)c2[nH]c(=O)[nH]c2C)cc1`, the Potency result was “inactive”.

Consider `CC(C#N)(CCC(=O)O)N=NC(C)(C#N)CCC(=O)O` (stereo not given), for which the Potency result is “inactive”.

In the case of `C[Si]1(C)O[Si](C)(C)O[Si](C)(C)O[Si](C)(C)O[Si](C)(C)O1`, the Potency entry is “inactive”.

As for `CCCCCCCC(=O)[O-].CCCCCCCC(=O)[O-].[Zn+2]`, the Potency result is “inactive”.

The values are drawn from PubChem BioAssay (Tox21).
